The results in this text go back to PubChem BioAssay (NCATS).

Holding throughout (test): qHTS profiling for inhibitors of Plasmodium falciparum proliferation (AID 504749); further: nearly all actives have a fitted effect of over 60% in size
What all share (conditions): P. falciparum in erythrocytes, SYBR Green DNA, 72 h; series mostly up to 28.7 µM

In assay [1] the test system is CP335. A digest of the protocol: (§1)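 Each compound contacts P. falciparum-infected red blood cells for 72 h at 37 C; lysis buffer (Tris, EDTA, saponin, Triton X, SYBR Green I) is added and fluorescence measured next morning; values normalized to controls.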
The test system of assay [2] is DFO2036. The gist of the method:
as §1

The test system of assay [3] is DIV14. The gist of the method:
as §1

The test system of assay [4] is DIV17. The gist of the method: as §1
In assay [5] the test system is DIV30. The gist of the method:
as §1

The subject of assay [6] is Dd2. The gist of the method: as §1
For assay [7], the system named is ECU. The gist of the method: as §1
For assay [8], the system named is FAB9. The gist of the method:
as §1

Assay [9] has as its system GB4. The gist of the method: as §1
In assay [10] the test system is HB3. The gist of the method:
as §1

Inconclusive results are not listed. The source made the active and inactive calls. The call rests on the fitted dose curve; in most records, active means well fitted inhibition curve with a large enough effect; inconclusive means small, poorly fitted or top-dose-only effect; inactive means flat fitted curve, though single readings scatter.
Potency means the concentration at half of the fitted maximal effect.

`OC/C=C/c1ccccc1`: the Potency entry in assay [1], in assay [2], in [3], in assay [4], in assay [5] and in assay [6] was “inactive” in each case. Besides, the Potency entry in assay [7], in [8], in assay [9] and in assay [10] was “inactive” each time.
On to `O=C1c2ccccc2C(=O)c2c1ccc(O)c2O`, for which the Potency entry in assay [1], in assay [2], in assay [3], in [4], in assay [5] and in assay [6] was “inactive” each time. Moreover, the Potency result in [7], in assay [8], in assay [9] and in assay [10] was “inactive” each time.
Turning to `NC(=S)NS(=O)(=O)c1ccc(N)cc1`, the Potency result in [1], in [2], in assay [3], in assay [4], in assay [5] and in assay [6] was “inactive” throughout. For the same molecule, the Potency result in [7], in assay [8], in assay [9] and in [10] was “inactive” in each case.
In the case of `CC(O)CN(C)C` (stereo not given), the Potency entry in assay [1], in assay [2], in assay [3], in assay [4], in [5] and in [6] was “inactive” in each case. Moreover, the Potency result in [7], in assay [8], in assay [9] and in assay [10] was “inactive” throughout.
Regarding `OC[C@H]1O[C@@](CO)(O[C@H]2O[C@H](CO)[C@@H](O)[C@H](O)[C@H]2O)[C@@H](O)[C@@H]1O`, the Potency entry in assay [1], in assay [2], in [3], in assay [4], in [5] and in assay [6] was “inactive” throughout. In addition, the Potency entry in assay [7], in [8], in assay [9] and in [10] was “inactive” each time.
On to `CC(C)=CCC/C(C)=C/CC/C(C)=C/CC/C=C(\C)CC/C=C(\C)CCC=C(C)C`, for which the Potency entry in [1], in [2], in assay [3], in assay [4], in assay [5] and in [6] was “inactive” each time. In addition, the Potency result in [7], in assay [9] and in assay [10] was “inactive” each time. Further, in [8], the Potency is 10 pM (active).
In the case of `CC(=O)N=c1sc(S(N)(=O)=O)nn1C`, the Potency result in assay [1], in [2], in [3], in [4], in assay [5] and in [6] was “inactive” in each case. The Potency result in [7], in [8], in [9] and in assay [10] was “inactive” in each case.
In the case of `COc1ccc(/C=C/C(=O)OCCC(C)C)cc1`, the Potency result in [1], in assay [2], in [3], in [4], in assay [5] and in assay [6] was “inactive” throughout. The Potency entry in assay [7], in [8], in [9] and in [10] was “inactive” in each case.
With `Cc1ccccn1`, the Potency entry in assay [1], in [2], in [3], in assay [4], in assay [5] and in [6] was “inactive” in each case. In addition, the Potency result in assay [7], in assay [8], in [9] and in [10] was “inactive” in each case.
Regarding `O=C(O)/C=C/c1ccccc1`, the Potency result in assay [1], in assay [2], in assay [3], in assay [4], in [5] and in assay [6] was “inactive” throughout. For the same molecule, the Potency entry in assay [7], in assay [8], in assay [9] and in assay [10] was “inactive” in each case.
`CC(C)Cc1ccc([C@@H](C)C(=O)NS(C)(=O)=O)cc1`: the Potency entry in assay [1], in assay [2], in assay [3], in assay [4], in assay [5] and in assay [6] was “inactive” throughout. Further, the Potency entry in assay [7], in [8], in assay [9] and in assay [10] was “inactive” throughout.
Consider `CS(=O)(=O)OCC(O)C(O)COS(C)(=O)=O` (stereo not given), for which the Potency entry in assay [1], in assay [2], in [3], in assay [4], in assay [5] and in assay [6] was “inactive” each time. In addition, the Potency entry in [7], in [8], in [9] and in assay [10] was “inactive” throughout.
Consider `c1ccc2c(c1)OCC(CN1CCCCC1)O2` (stereo not given), for which the Potency result in assay [1], in assay [2], in assay [3], in [4], in [5] and in [6] was “inactive” each time. The Potency result in assay [7], in assay [8], in assay [9] and in assay [10] was “inactive” each time.
For `[O-][N+](=Nc1ccccc1)c1ccccc1`, the Potency result in assay [1], in assay [2], in [3], in assay [4], in [5] and in assay [6] was “inactive” throughout. The Potency entry in assay [7], in assay [8], in assay [9] and in assay [10] was “inactive” each time.
As for `O=C(O)COc1ccccc1/C=N/NC(=O)c1ccncc1`, the Potency result in assay [1], in assay [2], in [3], in assay [4], in assay [5] and in assay [6] was “inactive” throughout. Moreover, the Potency result in assay [7], in assay [8], in assay [9] and in assay [10] was “inactive” throughout.
On to `CC(=O)NCCCS(=O)(=O)O`, for which the Potency entry in assay [1], in assay [2], in assay [3], in [4], in assay [5] and in [6] was “inactive” throughout. Moreover, the Potency entry in [7], in [8], in [9] and in assay [10] was “inactive” in each case.
With `COc1ccc(/C=N/NC(=O)c2ccncc2)c(C(=O)O)c1OC`, the Potency result in [1], in assay [2], in assay [3], in assay [4], in assay [5] and in assay [6] was “inactive” each time. Also, the Potency entry in [7], in assay [8], in [9] and in [10] was “inactive” in each case.
As for `NC(=O)[C@@H]1CCCN1C(=O)[C@H](Cc1cnc[nH]1)NC(=O)[C@@H]1CCC(=O)N1`, the Potency entry in assay [1], in [2], in [3], in assay [4], in [5] and in assay [6] was “inactive” throughout. The Potency entry in assay [7], in [8], in assay [9] and in assay [10] was “inactive” each time.
Regarding `CN[C@@H]1[C@H](O[C@H]2[C@H](O[C@H]3[C@H](O)[C@@H](O)[C@H](N=C(N)N)[C@@H](O)[C@@H]3N=C(N)N)O[C@@H](C)[C@]2(O)C=O)O[C@@H](CO)[C@H](O)[C@H]1O`, the Potency result in [1], in assay [2], in [3], in [4], in assay [5] and in assay [6] was “inactive” in each case. Further, the Potency entry in assay [7], in assay [8], in assay [9] and in [10] was “inactive” each time.
As to `CC(C)(C)CC(C)(C)c1ccc(OCCO)cc1`, the Potency result in assay [1], in assay [2], in [3], in [4], in [5] and in [6] was “inactive” throughout. In addition, the Potency result in assay [7], in assay [8], in [9] and in [10] was “inactive” in each case.
For the molecule `COC(=O)c1ccccc1O`, the Potency result in [1], in [2], in [3], in assay [4], in assay [5] and in assay [6] was “inactive” each time. The Potency result in assay [7], in assay [8], in assay [9] and in assay [10] was “inactive” each time.
As to `NC(=O)C1c2ccccc2CCc2ccccc21`, the Potency entry in [1], in assay [2], in assay [3], in assay [4], in assay [5] and in assay [6] was “inactive” throughout. The Potency result in [7], in assay [8], in assay [9] and in assay [10] was “inactive” in each case.
With `O[C@@H]([C@H](O)[C@H](O)CBr)[C@H](O)CBr`, the Potency result in assay [1], in assay [2], in assay [3], in [4], in [5] and in [6] was “inactive” each time. Moreover, the Potency result in [7], in assay [8], in assay [9] and in assay [10] was “inactive” throughout.
On to `COC(=O)CC[C@H](N)C(=O)O`, for which the Potency entry in assay [1], in assay [2], in [3], in assay [4], in assay [5] and in assay [6] was “inactive” in each case. The Potency entry in [7], in assay [8], in [9] and in assay [10] was “inactive” each time.
On to `O=C(O)CCC(=O)c1ccc(-c2ccccc2)cc1`, for which the Potency entry in assay [1], in assay [2], in assay [3], in assay [4], in [5] and in assay [6] was “inactive” throughout. The Potency entry in assay [7], in assay [8], in assay [9] and in assay [10] was “inactive” throughout.
In the case of `CCCCC(CC)COS(=O)(=O)O` (stereo not given), the Potency entry in assay [1], in [2], in [3], in [4], in [5] and in assay [6] was “inactive” each time. For the same molecule, the Potency entry in [7], in assay [8], in assay [9] and in assay [10] was “inactive” in each case.
Consider `N=C(N)n1cccn1`, for which the Potency entry in assay [1], in assay [2], in assay [3], in [4], in [5] and in assay [6] was “inactive” throughout. Moreover, the Potency result in assay [7], in [8], in assay [9] and in [10] was “inactive” throughout.
